Structures are written as SMILES. Values without a mark were called inactive. Calls of active or inactive are those of the source.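 Rule for the calls, unless noted: active = compound raises insulin release from rat beta cells at 5 mM glucose, no numeric limit stated; inactive = the rest.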

One experiment can be described thus: stimulators of insulin release from INS-1E, primary screen, cell-based, 5 mM glucose, NPC library (AID 1117329). Note: reference of the scale not given here. To be noted: rat INS-1E insulin secretion, at 10 µM, active compounds read high.
For the molecule `OCCN1CCN(CCCN2c3ccccc3Sc3ccc(C(F)(F)F)cc32)CC1`, the insulin secretion stimulation is 8.85%.
Still for that read-out and setting: with `NS(=O)(=O)c1cc2c(cc1Cl)NC=NS2(=O)=O` the figure was -0.7%; with `O=C1C(CCS(=O)c2ccccc2)C(=O)N(c2ccccc2)N1c1ccccc1` (stereo not drawn), 2.6%.
Consider `Cc1ccc(-c2cc(C(F)(F)F)nn2-c2ccc(S(N)(=O)=O)cc2)cc1`, for which the insulin secretion stimulation was -0.6%.
Same read-out and setting: the value for `CN[C@H]1CC[C@@H](c2ccc(Cl)c(Cl)c2)c2ccccc21` was 11.8%; that for `Cc1ccccc1C(OCCN(C)C)c1ccccc1` (stereo not drawn) was 39.3% (active).
`CCc1nc(N)nc(N)c1-c1ccc(Cl)cc1`: the insulin secretion stimulation was 1.3%.
On the same count and under the same terms, the value for `COc1cc2nc(N(C)CCCNC(=O)C3CCCO3)nc(N)c2cc1OC` (stereo not drawn) was -0.3%; that for `CN(C)CCOC(c1ccc(Cl)cc1)c1ccccn1` (stereo not drawn) was 46.5% (active).
On the same count and under the same terms, with `N[C@@H](C(=O)N[C@@H]1C(=O)N2C(C(=O)O)=C(Cl)CS[C@H]12)c1ccccc1` the figure was 1.9%; with `Nc1ncn([C@@H]2O[C@H](CO)[C@@H](O)[C@H]2O)c(=O)n1`, 0.5%.
For the molecule `NCc1ccc(S(N)(=O)=O)cc1`, the insulin secretion stimulation is -0.5% (active).
Take `Cc1ncc([N+](=O)[O-])n1CC(C)O` (stereo not drawn): the insulin secretion stimulation was -0.9%.
Same read-out and setting: the value for `Cc1ccc(C)c(OCCCC(C)(C)C(=O)O)c1` was -1%; that for `CN1CCCC(n2nc(Cc3ccc(Cl)cc3)c3ccccc3c2=O)CC1` (stereo not drawn) was 5.8%.
On the same count and under the same terms, with `NS(=O)(=O)c1cc2c(cc1C(F)(F)F)NC(Cc1ccccc1)NS2(=O)=O` (stereo not drawn) the figure was 0.8%; with `COC1=CC(=O)C[C@@H](C)[C@]12Oc1c(Cl)c(OC)cc(OC)c1C2=O`, 6.2%.
Take `Cc1cn([C@H]2C[C@H](N=[N+]=[N-])[C@@H](CO)O2)c(=O)[nH]c1=O`: the insulin secretion stimulation was -1.7%.
The same measure, in the same setting: with `CN(CCOc1ccc(CC2SC(=O)NC2=O)cc1)c1ccccn1` (stereo not drawn) the figure was -0.5%.
The same measure, in the same setting: the value for `COc1ccc(OC)c(C(O)CNC(=O)CN)c1` (stereo not drawn) was 2.7%; that for `OC(CCN1CCCC1)(c1ccccc1)C1CCCCC1` (stereo not drawn) was 6.4%; that for `NC(=O)N1c2ccccc2CC(=O)c2ccccc21` was -0.8%.
As for `CCCNCC(O)COc1ccccc1C(=O)CCc1ccccc1` (stereo not drawn), the insulin secretion stimulation is 32.4% (active).
In the case of `C/C=C/C(=O)N(CC)c1ccccc1C`, the insulin secretion stimulation is -0.4%.
On the same count and under the same terms, with `CCCCCCNC(=O)n1cc(F)c(=O)[nH]c1=O` the figure was 0.3%; with `NC(=O)c1cnccn1`, -1.9%; with `CN(C)CCc1c[nH]c2ccc(C[C@H]3COC(=O)N3)cc12`, 1.2%.
On to `COc1ccccc1OCC(O)COC(N)=O` (stereo not drawn), for which the insulin secretion stimulation was -1.2%.
For the molecule `COC(=O)Nc1nc2ccc(C(=O)c3ccccc3)cc2[nH]1`, the insulin secretion stimulation was -0.3%.
With `CCn1cc(C(=O)O)c(=O)c2cc(F)c(N3CCN(C)CC3)cc21`, the insulin secretion stimulation is -0.5%.
As to `Cn1cnc([N+](=O)[O-])c1Sc1ncnc2nc[nH]c12`, the insulin secretion stimulation was 0.2%.
Take `c1ccc2[nH]c(-c3cscn3)nc2c1`: the insulin secretion stimulation is -1.2%.
The same measure, in the same setting: the value for `Cc1onc(-c2c(Cl)cccc2Cl)c1C(=O)N[C@@H]1C(=O)N2[C@@H]1SC(C)(C)[C@@H]2C(=O)O` was 1.5%; that for `Clc1ccc2c(c1)C(N1CCNCC1)=Nc1ccccc1O2` was 16.5%.
Same read-out and setting: with `CO[C@@]1(NC(=O)Cc2cccs2)C(=O)N2C(C(=O)O)=C(COC(N)=O)CS[C@@H]21` the figure was 2.1%.
On the same count and under the same terms, the value for `CCc1cccc2c3c([nH]c12)C(CC)(CC(=O)O)OCC3` (stereo not drawn) was -0.3%.
With `CC(C)(C)NCC(O)COc1cccc2c1C[C@H](O)[C@H](O)C2` (stereo partly drawn), the insulin secretion stimulation is -1.2%.
Same read-out and setting: the value for `O=S(=O)(O)CCS` was 1.6%; that for `O=c1[nH]cc(F)c(=O)[nH]1` was -3%.

A further experiment in a line: growth inhibition of GSK3B-pretreated HCT116 cells – cell-based, CellTiter-Glo, 0.2 to 20 µM (AID 1117336;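 active = compounds lowering colon cancer cell viability after pretreatment blocking the GSK3B kinase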). To be noted: HCT116 viability after GSK3B inhibitor, at 20 µM, active compounds read high. A general note: Cellular ATP, detected with luciferase, serves as a proxy for viable cell number.
Regarding `OCCN1CCN(CCCN2c3ccccc3Sc3ccc(C(F)(F)F)cc32)CC1`, the viability decrease is 118% (active).
Same read-out and setting: the value for `NS(=O)(=O)c1cc2c(cc1Cl)NC=NS2(=O)=O` was -4.3%; that for `O=C1C(CCS(=O)c2ccccc2)C(=O)N(c2ccccc2)N1c1ccccc1` (stereo not drawn) was -21%.
For `Cc1ccc(-c2cc(C(F)(F)F)nn2-c2ccc(S(N)(=O)=O)cc2)cc1`, the viability decrease was -9.9%.
On the same count and under the same terms, with `CN[C@H]1CC[C@@H](c2ccc(Cl)c(Cl)c2)c2ccccc21` the figure was 98.7% (active); with `Cc1ccccc1C(OCCN(C)C)c1ccccc1` (stereo not drawn), -86.6%; with `CCc1nc(N)nc(N)c1-c1ccc(Cl)cc1`, 18.7%.
On the same count and under the same terms, the value for `COc1cc2nc(N(C)CCCNC(=O)C3CCCO3)nc(N)c2cc1OC` (stereo not drawn) was -24.4%; that for `CN(C)CCOC(c1ccc(Cl)cc1)c1ccccn1` (stereo not drawn) was 8.6%.
Consider `N[C@@H](C(=O)N[C@@H]1C(=O)N2C(C(=O)O)=C(Cl)CS[C@H]12)c1ccccc1`, for which the viability decrease was 12.5%.
On to `Nc1ncn([C@@H]2O[C@H](CO)[C@@H](O)[C@H]2O)c(=O)n1`, for which the viability decrease was 83.3% (active).
Same read-out and setting: the value for `NCc1ccc(S(N)(=O)=O)cc1` was 1.95%; that for `Cc1ncc([N+](=O)[O-])n1CC(C)O` (stereo not drawn) was -3.45%.
On the same count and under the same terms, with `Cc1ccc(C)c(OCCCC(C)(C)C(=O)O)c1` the figure was 4.95%; with `CN1CCCC(n2nc(Cc3ccc(Cl)cc3)c3ccccc3c2=O)CC1` (stereo not drawn), -40.4%.
The same measure, in the same setting: the value for `NS(=O)(=O)c1cc2c(cc1C(F)(F)F)NC(Cc1ccccc1)NS2(=O)=O` (stereo not drawn) was -5.2%; that for `COC1=CC(=O)C[C@@H](C)[C@]12Oc1c(Cl)c(OC)cc(OC)c1C2=O` was 38.4%.
On to `Cc1cn([C@H]2C[C@H](N=[N+]=[N-])[C@@H](CO)O2)c(=O)[nH]c1=O`, for which the viability decrease was 4.9%.
On to `CN(CCOc1ccc(CC2SC(=O)NC2=O)cc1)c1ccccn1` (stereo not drawn), for which the viability decrease was -166%.
Consider `COc1ccc(OC)c(C(O)CNC(=O)CN)c1` (stereo not drawn), for which the viability decrease was 17.9%.
Same read-out and setting: with `OC(CCN1CCCC1)(c1ccccc1)C1CCCCC1` (stereo not drawn) the figure was -95.6%.
The same measure, in the same setting: the value for `NC(=O)N1c2ccccc2CC(=O)c2ccccc21` was -2.9%; that for `CCCNCC(O)COc1ccccc1C(=O)CCc1ccccc1` (stereo not drawn) was 7.9%.
For `C/C=C/C(=O)N(CC)c1ccccc1C`, the viability decrease was -18.4%.
As to `CCCCCCNC(=O)n1cc(F)c(=O)[nH]c1=O`, the viability decrease is 65.6% (active).
On the same count and under the same terms, with `NC(=O)c1cnccn1` the figure was 0.65%.
The same measure, in the same setting: the value for `CN(C)CCc1c[nH]c2ccc(C[C@H]3COC(=O)N3)cc12` was 14.8%; that for `COc1ccccc1OCC(O)COC(N)=O` (stereo not drawn) was -1%.
Still for that read-out and setting: the value for `COC(=O)Nc1nc2ccc(C(=O)c3ccccc3)cc2[nH]1` was 10.7%; that for `CCn1cc(C(=O)O)c(=O)c2cc(F)c(N3CCN(C)CC3)cc21` was -12.5%.
For `Cn1cnc([N+](=O)[O-])c1Sc1ncnc2nc[nH]c12`, the viability decrease is 42% (active).
The same measure, in the same setting: with `c1ccc2[nH]c(-c3cscn3)nc2c1` the figure was -3.75%; with `Cc1onc(-c2c(Cl)cccc2Cl)c1C(=O)N[C@@H]1C(=O)N2[C@@H]1SC(C)(C)[C@@H]2C(=O)O`, -15.4%.
Still for that read-out and setting: with `Clc1ccc2c(c1)C(N1CCNCC1)=Nc1ccccc1O2` the figure was 46.2%; with `CO[C@@]1(NC(=O)Cc2cccs2)C(=O)N2C(C(=O)O)=C(COC(N)=O)CS[C@@H]21`, -11.8%.
Consider `CCc1cccc2c3c([nH]c12)C(CC)(CC(=O)O)OCC3` (stereo not drawn), for which the viability decrease was -31.2%.
Consider `CC(C)(C)NCC(O)COc1cccc2c1C[C@H](O)[C@H](O)C2` (stereo partly drawn), for which the viability decrease is -26.3%.
For the molecule `O=S(=O)(O)CCS`, the viability decrease is 4.9%.
With `O=c1[nH]cc(F)c(=O)[nH]1`, the viability decrease was 87.4% (active).

The values are drawn from PubChem BioAssay.
